# Hits are enriched below; roughly 4.7% of the tested compounds scored in any of these assays.
# D1 PAM – potentiators of human D1 dopamine receptor; HEK293 TREx D1 cells, calcium flux, dopamine EC20 potentiation; potentiation, % at 10 µM; 360,000 tested, 0.036% active; in the data active = potentiation above about 30%; note: 0% is about no effect
# Target sequence (P21728 whole entry, looked up): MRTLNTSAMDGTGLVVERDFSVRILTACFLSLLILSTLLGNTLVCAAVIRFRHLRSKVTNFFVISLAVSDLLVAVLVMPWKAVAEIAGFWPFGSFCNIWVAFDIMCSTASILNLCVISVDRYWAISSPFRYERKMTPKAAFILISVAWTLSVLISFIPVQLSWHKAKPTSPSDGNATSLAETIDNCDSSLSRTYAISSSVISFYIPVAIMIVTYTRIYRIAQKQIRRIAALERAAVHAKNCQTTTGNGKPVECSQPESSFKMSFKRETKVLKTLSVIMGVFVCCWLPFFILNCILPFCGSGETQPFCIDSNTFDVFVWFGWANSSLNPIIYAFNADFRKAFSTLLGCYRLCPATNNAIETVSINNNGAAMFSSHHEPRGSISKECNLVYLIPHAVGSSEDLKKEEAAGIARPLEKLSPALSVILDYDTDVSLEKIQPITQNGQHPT
# TRHR enhancer – allosterically enhances the human TRH receptor; 360,000 tested, 0.66% active; TRHR cells, fluo-8 calcium fluorescence, EC20 TRH enhancement; AID 493056; enhancement, % at 2 µM; in the data active = enhancement above about 30%; note: 0% is about no effect
#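 TRHR-expressing cells loaded with fluo-8 calcium dye were read kinetically (ex 480/em 530) during compound addition, then stimulated with an EC20 of TRH (10 nM final). Enhancement of the Gq-mediated intracellular calcium response was scored.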
# TRHR ag – activates the human TRH receptor; TRHR cells, calcium flux fluo-8, FDSS agonist mode; 360,000 tested, 0.18% active; P34981; AID 493084; activation, % at 2 µM; note: 0% is about no effect
#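 In this calcium-flux screen, cells bearing human TRHR are dye-loaded with fluo-8, baselined for 10 cycles, then exposed to library compounds; positive kinetic calcium responses during the agonist phase mark hits, with TRH as control.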
# D1 antagonist – human D1 dopamine receptor antagonism. P21728. HEK293 TREx D1 cells, calcium flux, dopamine EC80; hits give low values. activity change, negative = inhibition, % at 10 µM. 360,000 tested, 3.2% active. AID 504652; in the data active = activity change below about -30%; note: % is set by controls: 0 for no effect and ±100 for the full control effect
#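 Tetracycline-induced HEK293 T-REx cells with force-coupled D1 receptor were loaded with a no-wash calcium dye. Compound was added after a 10 s baseline and read kinetically for 180 s; EC80 dopamine was then added and calcium flux followed another 180 s.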
# D1 agonist – human D1 receptor agonism | HEK293 T-REx D1 cells, calcium flux, agonist mode | activation, % at 2 µM | 360,000 tested, 1% active | AID 504660; note: 0% is about no effect
#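 Tetracycline-induced HEK293 TREx D1 cells, force-coupled to calcium signalling, were dye-loaded with a no-wash calcium kit. Compound was pin-added after a 10 s baseline. Fluorescence was read kinetically at 1 cycle/s for 180 s, with calcium rises flagged as agonism.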
# The depositor's hits bear a star; . = no result given; ! = not confirmed by another sample. Cut-off read from the data, not from the text of the source, unless noted: active = activation above about 30%; inactive = the rest.
SMILES,D1 PAM,TRHR enhancer,TRHR ag,D1 antagonist,D1 agonist
CCn1c(Cc2ccccc2)nnc1SCC(=O)NC1CC1,1,9,0,-32*,0
Cn1c(=O)c2c(nc(SCC(=O)NCc3ccc4c(c3)OCO4)n2Cc2ccccc2)n(C)c1=O,4,0,0,-3,-5
COc1cccc(CNC(=O)c2ccc(C)c(S(=O)(=O)N3CCOCC3)c2)c1,1,-6,0,-1,3
O=C(NC1CCN(Cc2ccccc2)CC1)C1CCCN(S(=O)(=O)c2cccc3nonc23)C1 (centres undefined),-3,36*,0,-15,15
COc1ccc(N2CC(NC(=O)COc3ccccc3F)CC2=O)cc1OC (centres undefined),-1,-13,0,.,-3
Cc1ccc(CCNC(=O)c2ccc(CSCc3ccc(C)cc3)o2)cc1,-2,-3,3,-5,31*
Cc1cc(C)n(C(C)CC(=O)NCc2ccc(Cl)cc2)n1 (centres undefined),-6,3,0,-7,0
CC1=C(C(=O)Nc2ccc(C)cc2C)C(c2ccc(C(C)C)cc2)n2nc(C(F)(F)F)nc2N1 (centres undefined),-1,-15,-1,-6,6
COC(=O)c1sc(N)c(C(=O)OC)c1COC(=O)[C@@H](NS(=O)(=O)c1cccc(Cl)c1)C(C)C,2,0,-1,-13,-1
CCCCN(CC)CCCNC(=O)C1CCN(c2nc3ccc(CC)cc3s2)CC1,6,-6,5,-62*,79*
CCOC(=O)c1c(C)oc2c(Cl)cc(NS(=O)(=O)c3ccc(Cl)c(C)c3)cc12,-3,0,-1,-31*,13
Cc1ccc(CCNC(=O)CCCn2nc(C)c3c(C)n(-c4ccccc4)nc3c2=O)cc1,-2,-5,0,4,3
Cc1ccc(-c2noc(-c3ccccc3OCC(=O)Nc3ccccc3[N+](=O)[O-])n2)cc1,0,-2,0,12,0
Cc1c(C(=O)Nc2ccc(F)c(Cl)c2)sc2nc3n(c(=O)c12)CCC3,-2,0,0,5,2
COc1ccc(Cl)cc1NC(=O)CSc1nc2sccc2c(=O)[nH]1,10,4,-1,6,1
Cc1c2cnn(-c3ccccc3)c(=O)c2c(C)n1CC(=O)N1CCN(c2ccc(F)cc2)CC1,-3,1,0,1,4
COC(=O)c1c(-c2cccs2)csc1NC(=O)c1ccc(OC)c(OC)c1,-2,-9,1,1,3
CC(C)C(NC(=O)c1ccc2c(c1)OCO2)C(=O)N/N=C/c1cccs1 (centres undefined),-8,-6,0,-27,0
O=C(NCCCN1CCN(c2ccccc2F)CC1)Nc1ccc(F)cc1,-11,3,0,-79*,4
O=C(CN1C(=O)/C(=C/c2ccc(C(F)(F)F)cc2)Sc2ccccc21)NCCCN1CCOCC1,-9,7,4,-34*,16
COc1ccc(NC(=O)CSc2ncnc3c2nnn3-c2ccc(F)cc2)c(OC)c1,-4,-5,1,-34*,2
O=C(NC1CCCC1)c1ccc(CS(=O)(=O)c2ccc(Br)cc2)o1,-4,-3,0,-30*,1
COc1ccc(CCNC(=O)c2ccc(Cn3c(=O)[nH]c4cc(OC)c(OC)cc4c3=O)cc2)cc1OC,0,-5,0,-35*,1
Cc1ccccc1OCC(O)Cn1c(=N)n(CCN2CCCCC2)c2ccccc21 (centres undefined),-5,15,1,6,22
O=C(/C=C/c1ccccc1)Nc1nc2n(n1)C(c1ccc(F)cc1)C=C(c1ccccc1)N2 (centres undefined),-1,0,0,15,0
Cc1ccc(-n2c(=O)[nH]c3sc4c(c3c2=O)CCNC4)cc1C,1,5,0,1,-1
CCc1ccccc1N1C(=O)N(C)c2ccccc2S1(=O)=O,1,-3,0,-8,-1
Cc1ccc(CNC(=O)c2ccc(N3CCc4ccccc43)c([N+](=O)[O-])c2)cc1,-2,-7,0,-10,1
CCN(CC)c1ccc2c(c1)OC(N)=C(C#N)C2c1cccnc1 (centres undefined),-4,-3,23,10,86*
Cn1c(CN2CCN(C(=O)c3ccccc3Cl)CC2)nc2cc([N+](=O)[O-])ccc21,-4,1,1,-77*,2

# Screening data: PubChem BioAssay, National Center for Advancing Translational Sciences (NCATS)
